Calls of active or inactive are those of the source. Entries that show only a call come without a potency. Calls follow the shape of the dose curve; as a rule, active = well fitted curve in the direction sought with a large enough effect in the repeat runs; inconclusive = weak or mixed curves; inactive = flat fitted curve, though single readings scatter.
assay: qHTS assay to test for compound auto fluorescence at 460 nm (blue) in HEK293 cells (AID 720678); details: blue autofluorescence 405/460 nm; series mostly up to 46 µM
From the text: National Center for Advancing Translational Sciences [NCATS]
NIH Chemical Genomics Center [NCGC]
U.S. Environmental Protection Agency [EPA]
National Institutes of Environmental Health Sciences [NIEHS]
National Toxicology Program [NTP]
U.S. Food and Drug Administration [FDA]
Compound auto fluorescence often interferes with screening of the compound library against various biological targets and signaling pathways. Some of these compounds may have fluorophoric properties. Such properties may interfere with the assay outputs resulting in false positives and/or negatives. To decrease such complications and ensure the compound activities are relevant in terms of biological response, the Tox21 10K compound library was screened for auto fluorescence.
From the fluorophores used as reporter signals in our screening assays, the auto fluorescence equivalencies of compounds against three fluorophores have been evaluated: Triamterene, Fluorescein and Rose Bengal sodium for blue, green and red fluorescence, respectively. The fluorescence intensities were measured using Excitation/Emission wavelengths at 405/460nm, 485/535nm and 540/590nm for blue, green and red labels, respectively. This assay includes the blue fluorescence data.
Tox21 Assay Protocol Summary:
2,000 HEK293 cells in 5 uL of culture medium containing 10% dialyzed FBS per well were dispensed into black wall/clear bottom 1536-well plates using a Multidrop Combi Dispenser (Thermo Scientific). The assay plates were incubated for 4-5 hr at 37C to allow cell attachment to the well bottom, followed by the transfer of 23 nL compound or DMSO vehicle by a pintool work station (Kalypsys, San Diego, CA). After the assay plates were incubated overnight at 37C and 5% CO2, fluorescence intensities in the assay plates were measured by an Envision (PerkinElmer, Shelton, CT) plate reader using three labels for measuring blue, green and red fluorescence at […] 460, 535 and 590nm respectively.

| Structure (SMILES) | Potency |
| --- | --- |
| Cc1onc(-c2c(F)cccc2Cl)c1C(=O)N[C@@H]1C(=O)N2[C@@H]1SC(C)(C)[C@@H]2C(=O)O | inactive |
| Cc1cc(Br)ccc1NC(=O)CCl | inactive |
| FC(F)(F)C(F)(F)C(F)(F)C(F)(F)C(F)(F)F | inactive |
| Cc1cc(CC(C)CC(C)(C)C)n(O)c(=O)c1 (stereo not given) (tested in a mixture with another compound) | inactive |
| CCCCCCCCCCCCCCCCCCOCC(COP(=O)([O-])OCC[N+](C)(C)C)OC (stereo not given) | inactive |
| O=C[C@H](O)[C@@H](O)[C@@H](O)[C@H](O)CO | inactive |
| CC(=O)O[C@H]1C[C@@H]2CC[C@@H]3[C@H](CC[C@@]4(C)[C@H]3C[C@H]([N+]3(C)CCCCC3)[C@@H]4OC(C)=O)[C@@]2(C)C[C@@H]1[N+]1(C)CCCCC1 | inactive |
| CO/N=C(\C(=O)N[C@@H]1C(=O)N2C(C(=O)O)=C(COC(C)=O)CS[C@H]12)c1csc(N)n1 (stereo in doubt) | inactive |
| Nc1cc(Cl)c(NC2=NCCN2)c(Cl)c1 | inactive |
| C=CCN1C(=O)C(CC(C)C)NC1=S (stereo not given) | inactive |
| CO/N=C(\C(=O)N[C@@H]1C(=O)N2C(C(=O)[O-])=C(C[n+]3ccc(N)n3CCO)CS[C@H]12)c1csc(N)n1 | inactive |
| c1ccc(-n2cnnn2)cc1 | inactive |
| OCCCNc1ccccc1 | inactive |
| O=c1[nH]c(=O)n([C@H]2C[C@H](O)[C@@H](CO)O2)cc1/C=C/Br | inactive |
| CCCCC/C=C\C=C\C(=O)OCC | inactive |
| CO/N=C(\C(=O)N[C@@H]1C(=O)N2C(C(=O)[O-])=C(C[n+]3cccc4c3CCC4)CS[C@H]12)c1csc(N)n1 | inactive |
| CC12CCC(C[N+](C)(CCC[N+](C)(C)C)C1)C2(C)C (stereo not given) | inactive |
| COC(=O)[C@H]1[C@H]2C[C@H]3c4[nH]c5ccccc5c4CCN3C[C@H]2CC[C@@H]1O | inactive |
| O=C(O)[C@@H]1C[C@H](CP(=O)(O)O)CCN1 | inactive |
| CC(C)[N+]1(C)[C@@H]2CC[C@H]1CC(OC(=O)C(CO)c1ccccc1)C2 (stereo not given in full) | inactive |

| Structure (SMILES) | Potency |
| --- | --- |
| O=C1CC[C@@H](C(=O)N[C@H]2C[C@@H]2c2ccccc2)N1 | inactive |
| O=P(O)(O)C(O)(Cn1ccnc1)P(=O)(O)O | inactive |
| CCCn1c(=O)[nH]c(=O)c2[nH]cnc21 | inactive |
| CCCCCCCC[N+](C)(C)CCCCCCCC | inactive |
| NC(=O)[C@H]1O[C@@H](O)[C@H](O)[C@@H](O)[C@@H]1O | inactive |
| NCCO/C=C/[C@H](N)C(=O)O | inactive |
| CN(C)CCc1c[nH]c2ccc(Cn3cncn3)cc12 | inactive |
| N[C@H](C(=O)O)[C@@H]1CC(Cl)=NO1 | inactive |
| CCC1OC(=O)C[C@@H](O)[C@H](C)[C@@H](O[C@@H]2O[C@H](C)C[C@H](N(C)C)[C@H]2O)[C@@H](CC=O)C[C@@H](C)C(=O)/C=C/[C@]2(C)OC2C1C (stereo not given in full) | inactive |
| CC(=O)OCC(=O)[C@@]1(O)CC[C@H]2[C@@H]3C[C@H](C)C4=CC(=O)C=C[C@]4(C)[C@H]3[C@@H](O)C[C@@]21C | inactive |
| CCCCCCCCCCCCCC(=O)OCC(COP(=O)([O-])OCC[N+](C)(C)C)OC(=O)CCCCCCCCCCCCC (stereo not given) | inactive |
| COc1cc(/C=C/C(=O)CC(=O)/C=C/c2ccc(O)c(OC)c2)ccc1O | inactive |
| CN1C(C(=O)Nc2ccccn2)C(=O)c2sc(Cl)cc2S1(=O)=O (stereo not given) | inactive |
| COc1ccc2ccccc2c1 | inactive |
| NC(=O)[C@@H]1CCCN1C(=O)[C@H](Cc1cnc[nH]1)NC(=O)[C@@H]1CCC(=O)N1 | inactive |
| CC1CCCCN1CCCOC(=O)c1ccccc1 (stereo not given) | inactive |
| COC1[C@@H](O[C@@H]2O[C@H](C)[C@@H](O[C@H]3C[C@@](C)(O)[C@H](OC(=O)CC(C)C)[C@H](C)O3)[C@H](N(C)C)[C@H]2O)[C@@H](CC=O)C[C@@H](C)[C@@H](O)/C=C/C=C/C[C@@H](C)OC(=O)C[C@H]1OC(C)=O (stereo not given in full) | inactive |
| CC(=O)Nc1ccc(OC(C)=O)cc1 | inactive |
| CN[C@H](CC(C)C)C(=O)N[C@H]1C(=O)N[C@@H](CC(N)=O)C(=O)N[C@H]2C(=O)N[C@H]3C(=O)N[C@H](C(=O)N[C@@H](C(=O)O)c4cc(O)cc(O)c4-c4cc3ccc4O)[C@H](O)c3ccc(c(Cl)c3)Oc3cc2cc(c3O[C@@H]2O[C@H](CO)[C@@H](O)[C@H](O)[C@H]2O[C@H]2C[C@](C)(N)C(O)[C@H](C)O2)Oc2ccc(cc2Cl)[C@H]1O (stereo not given in full) | inactive |
| O=C1CCC/C=C\CCCCCCCCCC1 | inactive |

From PubChem BioAssay (Tox21)
